Measurements reported in publication PMC4336329 (PLoS ONE, 2015).
Screen size: about 310,000 compounds; about 14,000 (4.5%) showed an effect of 50% or more. The effect is printed as a negative number. For the sample, strong results were picked, then their nearest neighbours and some compounds at random.

Molecular target: human ether-à-go-go-related gene (hERG) potassium channel (human, UniProt Q12809)
Experiment: primary screen, population patch clamp on CHO cells stably expressing hERG; higher = less effect of the substance
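Also: peak tail current of the secondary pulse compared with the same well before compound.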

Sequence of human ether-à-go-go-related gene (hERG) potassium channel (Q12809 whole entry, looked up): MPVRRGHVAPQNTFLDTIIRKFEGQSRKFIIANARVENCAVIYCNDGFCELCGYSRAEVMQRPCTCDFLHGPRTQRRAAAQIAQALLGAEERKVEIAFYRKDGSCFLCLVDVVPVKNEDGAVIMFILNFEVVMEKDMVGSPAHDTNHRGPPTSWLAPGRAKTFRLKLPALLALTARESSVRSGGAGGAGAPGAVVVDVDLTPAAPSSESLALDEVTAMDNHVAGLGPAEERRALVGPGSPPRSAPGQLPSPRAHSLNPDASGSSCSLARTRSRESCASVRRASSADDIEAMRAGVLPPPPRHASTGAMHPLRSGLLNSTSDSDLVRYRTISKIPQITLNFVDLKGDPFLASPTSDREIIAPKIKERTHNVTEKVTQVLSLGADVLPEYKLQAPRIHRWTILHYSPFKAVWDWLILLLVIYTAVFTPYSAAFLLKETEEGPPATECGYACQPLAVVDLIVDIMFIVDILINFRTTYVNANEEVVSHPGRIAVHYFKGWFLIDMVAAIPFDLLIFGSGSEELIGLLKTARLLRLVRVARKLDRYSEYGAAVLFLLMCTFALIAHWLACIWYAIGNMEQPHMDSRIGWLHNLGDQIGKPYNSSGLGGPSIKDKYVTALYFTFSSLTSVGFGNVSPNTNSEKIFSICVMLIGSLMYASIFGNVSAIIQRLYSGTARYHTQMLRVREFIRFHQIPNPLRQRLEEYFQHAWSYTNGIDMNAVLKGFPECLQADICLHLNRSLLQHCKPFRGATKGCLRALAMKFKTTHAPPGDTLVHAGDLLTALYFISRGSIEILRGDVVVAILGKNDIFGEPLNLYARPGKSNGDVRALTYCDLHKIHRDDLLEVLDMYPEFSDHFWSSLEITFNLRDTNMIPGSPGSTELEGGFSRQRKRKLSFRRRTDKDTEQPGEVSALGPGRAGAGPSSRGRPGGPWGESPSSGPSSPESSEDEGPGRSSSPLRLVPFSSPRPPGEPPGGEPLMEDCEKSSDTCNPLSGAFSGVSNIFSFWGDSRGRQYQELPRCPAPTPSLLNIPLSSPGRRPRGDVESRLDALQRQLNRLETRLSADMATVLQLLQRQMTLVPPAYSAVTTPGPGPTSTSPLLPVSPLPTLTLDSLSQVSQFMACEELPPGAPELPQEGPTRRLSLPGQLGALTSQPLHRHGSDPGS

Row | SMILES | hERG current change (%, negative = inhibition) at 10uM [%]
1 | O=C(COC(=O)/C=C/c1cccs1)NC(c1ccccc1)c1ccccc1 | -2.53
2 | NS(=O)(=O)c1cc2c(cc1Cl)NC(C(Cl)Cl)NS2(=O)=O (stereo not shown) | 20.2
3 | COc1nnc(-c2ccc(N3CCOCC3)c(NC(=O)c3ccccc3)c2)c2ccccc12 | -19.5
4 | CCOC(=O)C1CCN(c2c(NCCCN3CCN(Cc4ccccc4)CC3)c(=O)c2=O)CC1 | 3.6
5 | O=C(c1ccccc1OCc1ccccc1Br)N1CCN(c2ncccn2)CC1 | -37.2
6 | O=C1CN=C(c2ccccc2)c2cc(Br)ccc2N1Cc1cc(=O)n2ccccc2n1 | -51.7
7 | COc1ccc(CN2CCN(Cc3ccccc3F)CC2)cc1.O=C(O)C(=O)O | -43.2
8 | CCO[C@@H]1OC(C(=O)N2CCN(Cc3ccc4c(c3)OCO4)CC2)=C[C@H](C2CC2)[C@H]1CCCO | -18.7
9 | CCn1c(=O)n(CC(=O)NCc2ccccc2OC)c(=O)c2ccccc21 | 8.2
10 | Oc1c(C(c2cccs2)N2CCN(c3ccc(F)cc3)CC2)sc2ncnn12 (stereo not shown) | -66
11 | O=C(c1ccc(Cl)c(S(=O)(=O)N2CCCCCC2)c1)N1CCCC1 | -38.9
12 | O=P(O)(CCc1ccccc1)CN1CCCCC1 | 10.9
13 | COc1cccc(CSc2nnc(CSc3nc4nc(C)cc(C)n4n3)s2)c1 | -54.4
14 | Cc1cccc(-n2c(N)c(C(=O)NCCN3CCOCC3)c3nc4ccccc4nc32)c1 | -57.1
15 | Cc1nc2c(c3c1[nH]c1ccccc13)C(=O)CC(C)(C)C2 | -0.41
16 | O=C(CCCSc1nc2ccccc2c(=O)[nH]1)c1ccc(F)cc1 | 3.3
17 | COc1cc(OC)c2ccc(=O)oc2c1C(CCN1CCCC1)c1ccc2c(c1)OCO2 (stereo not shown) | -56.7
18 | COc1ccccc1N(C)S(=O)(=O)c1ccc(C(=O)OC(C)C(=O)NCc2ccc3c(c2)OCO3)cc1 (stereo not shown) | -41.6
19 | O=C(Nc1ccc2c(c1)OCO2)c1cnn2c1NC(c1ccco1)CC2C(F)(F)F (stereo not shown) | -4.57
20 | Cc1ccc(N2CCN(CCc3nc4cc(NC(=O)c5ccco5)ccc4n3C)CC2)cc1 | -70.7
21 | CCOc1ccc(Nc2oc(Cc3ccccc3)nc2C#N)cc1 | -1.96
22 | COc1cccc(NC(=O)CN2CCc3ccccc3C2)c1 | 10.3
23 | COc1ccccc1NC(=O)/C(=C/c1cccs1)NC(=O)c1ccco1 | -33.1

Row | SMILES | hERG current change (%, negative = inhibition) at 10uM [%]
24 | C/C(Cl)=C/Cn1c(SCC(C)C)nc2c1c(=O)[nH]c(=O)n2C | 15.2
25 | COc1ccc(CNc2nc3ccccc3n2C)c(OC)c1 | -25
26 | Cc1sc2ncnc(N[C@@H](CCC(=O)O)C(=O)O)c2c1C | 10.1
27 | C=CCN(CC=C)C(=O)C(=O)c1ccn(-c2c(C)csc2C(=O)OC)c1 | -70.3
28 | CNC(=O)NC(=O)COC(=O)CCCOc1ccc(OC)cc1 | 20.5
29 | Cl.OCCN(CCO)CC(O)CN1c2ccccc2Sc2ccccc21 (stereo not shown) | -12.9
30 | COCCOC(=O)/C(C#N)=C/c1cn(Cc2ccccc2)nc1-c1cccnc1 | -67.1
31 | Cc1ccc(C(=O)NCCCN2CCN(CCCNC(=O)c3ccc(C)cc3)CC2)cc1 | -67.5
32 | CC(=O)c1ccc2c(c1)OCO2 | 16.1
33 | C=CCNc1ncnc2ccccc12 | 22.5
34 | COc1ccc(NC(=O)c2cc([N+](=O)[O-])ccc2O)cc1 | -57.6
35 | O=C(C[n+]1ccc(C(=O)NCc2ccccc2)cc1)c1ccc(Cl)cc1.[Br-] | -71.3
36 | CC(C(=O)Nc1cccc(S(=O)(=O)N2CCOCC2)c1)N1CCN(C/C=C/c2ccccc2)CC1 (stereo not shown) | -75
37 | COc1ccccc1CNC(=O)c1cccs1 | 3.82
38 | N#Cc1ccccc1NC(=O)COC(=O)C1CCN(C(=O)c2ccc(Cl)cc2)CC1 | -62.5
39 | CCOc1ccc2nc(NC(=O)CN3CCN(C)CC3)sc2c1 | -15.7
40 | CCOC(=O)c1c(C)[nH]c(C(=O)Nc2ccc(C)c(Cl)c2)c1C | 10.8
41 | COc1ccccc1N1CCN(C(=O)c2ccc(Br)s2)CC1.Cl | -46.3
42 | Cc1ccc(-c2noc(CSc3nc(N)cc(N)n3)n2)cc1 | -4.24
43 | Cc1cc(-c2ccccc2)nc2cc(C(=O)NCc3ccco3)nn12 | -55.9
44 | Cc1c(C(=O)NCc2ccco2)oc2ccc(S(=O)(=O)N3CCC4(CC3)OCCO4)cc12 | -19.7
45 | CCC(C)NC(=O)c1ccc(CSc2nc3ccncc3n2Cc2ccc(F)cc2)cc1 (stereo not shown) | -59
46 | CCOC(=O)C1=C(C)N(c2ccc(Cl)cc2)C(=O)NC1c1cccc([N+](=O)[O-])c1 (stereo not shown) | -24.8

Row | SMILES | hERG current change (%, negative = inhibition) at 10uM [%]
47 | O=C1c2ccccc2C(=O)N1OCc1ccccc1[N+](=O)[O-] | 23.7
48 | CCOP(=S)(OCC)SCC(=O)NC(C(=O)O)C(C)C (stereo not shown) | 7.13
49 | CC(C)C(=O)Nc1cccc(NC(=O)c2cc3ccccc3o2)c1 | -22
50 | CN(C)C(CNC(=O)CCc1c[nH]c2ccccc12)c1ccccc1 (stereo not shown) | -5.7
51 | Cc1ccc(C2CC(=O)C=C(O)C2)cc1 (stereo not shown) | 3.29
52 | CCOC(=O)c1c(NC(=O)C2COc3ccccc3O2)sc2c1CC(C)(C)NC2(C)C (stereo not shown) | -12.1
53 | Cc1[nH]n(-c2cccc([N+](=O)[O-])c2)c(=O)c1-c1ccccc1 | 15.8
54 | Cc1cccc(NC(=O)CSc2nnnn2-c2cccnc2)c1 | -6.57
55 | O=C1NC(=O)/C(=C\c2cn(CC(=O)N3CCOCC3)c3ccccc23)S1 | 11.7
56 | CN(C)c1cc(-c2ccc(Cl)cc2)oc(=O)c1Cl | -6.67
57 | Cn1c(SCc2ccc(C#N)cc2)nnc1-c1ccccc1 | -29
58 | CCCCCC(=O)Nc1ccc(-c2csc(C)n2)cc1 | 18.7
59 | Cc1ccc(-c2cc(-c3ccccc3)no2)c(O)c1 | 17.4
60 | CC1(C(=O)Nc2nc3ccccc3s2)CC1(Br)Br (stereo not shown) | 13.5
61 | CCc1cc2c(s1)N(CC(=O)OC)C(=O)CN=C2c1ccccc1OC | 10.7
62 | CC(CCc1ccccc1)NCC#N.Cl (stereo not shown) | 18.9
63 | COc1ccc(/C=C(\NC(=O)c2ccc(Cl)cc2)C(=O)NCCCn2ccnc2)cc1OC | 13.9
64 | CN(C)CCCCOc1ccccc1F.O=C(O)C(=O)O | 14.4
65 | O=C(CC1SC(=O)N(Cc2ccccc2)C1=O)Nc1nccs1 (stereo not shown) | 3.22
66 | CC1CC(C)CN(C(=O)c2ccc3nc[nH]c3c2)C1 (stereo not shown) | 4.05
67 | CCCCC(=O)Nc1ccc2c(c1)C(=O)NC2=O | 2.21
68 | CN(C)S(=O)(=O)N1CCN(C(=O)N2CCCCCC2)CC1 | -12.2
69 | COc1ccc(NC(=O)C2CCCCN2N)cc1OCC(C)C.O=C(O)C(=O)O (stereo not shown) | -5.25

Row | SMILES | hERG current change (%, negative = inhibition) at 10uM [%]
70 | CCCCCN(C(=O)CCC(=O)OCC(=O)c1ccc(CCC)cc1)c1c(N)n(CCCC)c(=O)[nH]c1=O | -61.5
71 | CCN1CCCC1CNC(=O)CSc1cc(=O)n(C)c2cc(Cl)ccc12 (stereo not shown) | -32.7
72 | O=C(NCc1ccco1)/C(=C\c1ccccc1)NC(=O)c1ccccc1 | 6.85
73 | COc1cc(C(=O)NC(=S)Nc2nccs2)cc(OC)c1OC | 17.7
74 | O=C(Nc1ccc(N2CCOCC2)cc1)NC1CCCCC1 | 6.25
75 | O=C(NCC1CCCO1)C(c1cccs1)N(Cc1cccs1)C(=O)c1ccc(-c2ccccc2)[nH]1 (stereo not shown) | 7.78
76 | COc1ccccc1CNC(=O)C(C)n1nc(C)c2c(C)n(-c3ccccc3)nc2c1=O (stereo not shown) | -0.0415
77 | CN1CCN(C(=O)C2=C[C@H](C3CC3)C[C@H](OCc3ccc(CO)cc3)O2)CC1 | -1.42
78 | Brc1cccc(Cn2c(-c3cncs3)nc3ccccc32)c1 | -10.5
79 | COc1ccc2nc(SC(C)C(=O)NC3(C#N)CCCCC3)[nH]c2c1 (stereo not shown) | -20.1
80 | CCC(O)C1CCN(Cc2cn(Cc3ccccc3)nc2-c2cc3ccccc3o2)CC1 (stereo not shown) | -65.1
81 | CCc1ccc(NC(=O)C2CCN(C(=O)[C@@H]3Cc4ccccc4CN3)CC2)cc1 | -59.5
82 | O=C(O)CC1SC(=Nc2cccc(C(F)(F)F)c2)NC1=O (stereo not shown) | 5.13
83 | CCOC(=O)C1CCN(c2c(N3CCN(Cc4ccccc4)CC3)c(=O)c2=O)CC1 | -73.4
84 | CC1CCC(C(C)C)C(OC(=O)C2=C3c4ccccc4S(=O)(=O)N3CC2)C1 (stereo not shown) | 12.3
85 | Cc1cc[n+](Cc2ccccc2)cc1.[O-][Cl+3]([O-])([O-])[O-] | 18.9
86 | COc1ccc(CN(C(=O)c2cnccn2)C(C(=O)Nc2ccc(F)cc2)c2ccccc2)cc1 (stereo not shown) | -68.2
87 | CCOC(=O)N1CCN(C(=O)C2CCN(Cc3ccc(O)c(OCC)c3)CC2)CC1.O=C(O)C(=O)O | 20.2
88 | CCOC(=O)c1[nH]ncc1CN1CCCC(C(=O)c2cccc(Cl)c2)C1 (stereo not shown) | -22.6
89 | Cc1ccc(CSc2sc(C(=O)c3ccccc3)c(N)c2C#N)cc1 | 6.41
90 | Cc1cc(=O)oc2cc(OC(C)C(=O)NCc3ccccn3)ccc12 (stereo not shown) | 9.03
91 | CCCCCCN=C(CC)c1c(O)n(CCCC)c(=O)[nH]c1=O | -55.4
